Data as given in PubChem BioAssay (NCI).
Where “and” joins values, the source holds several entries; their conditions need not be identical. Identical values can stand only once. The panel holds about 79,000 compounds, 15% with a hit somewhere; the sample as a whole holds those more often. Where a structure was tested more than once in an assay, its records may differ in their call. Calls of active or inactive are those of the source. No stated cut-off is given here; in the data, active means growth inhibition above about 70%; inactive means the rest.

Legend:
[1] = NCI Yeast Anticancer Drug Screen. Data for the rad50 strain (AID 155);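 further: 0% = growth of vehicle-only cultures of the same strain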; details: S. cerevisiae rad50 strain growth inhibition, stronger effect = higher value
Procedure, shortened: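 Vehicle-treated cultures provide the reference for the growth inhibition reported for compound-exposed, repair-deficient yeast.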

[2] = NCI Yeast Anticancer Drug Screen. Data for the mec2-1 strain (AID 157); details: S. cerevisiae mec2-1 strain, stronger effect = higher value
Procedure, shortened: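 Vehicle-treated cultures served as reference for growth inhibition of compound-exposed mec2-1 yeast.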

[3] = NCI Yeast Anticancer Drug Screen. Data for the sgs1 mgt1 strain (AID 161);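 further: 0% = growth of cultures given vehicle only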; details: S. cerevisiae sgs1 mgt1 strain, stronger effect = higher value
Procedure, shortened: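 Genetically altered yeast, compound exposure, growth inhibition relative to vehicle.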

[4] = NCI Yeast Anticancer Drug Screen. Data for the cln2 rad14 strain (AID 165);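 further: 0% = growth equal to vehicle treated cultures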; details: S. cerevisiae cln2 rad14 strain, stronger effect = higher value
Procedure, shortened: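 Each compound was tested on cln2 rad14 yeast. Inhibition of growth was calculated against vehicle-exposed controls.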

[5] = NCI Yeast Anticancer Drug Screen. Data for the bub3 strain (AID 167); details: S. cerevisiae bub3 mutant strain, stronger effect = higher value
Procedure, shortened: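 Mutant yeast screening strain plus compound; vehicle-treated cultures serve as the 0% inhibition reference.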

[6] = NCI Yeast Anticancer Drug Screen. Data for the mlh1 rad18 strain (AID 175); details: S. cerevisiae mlh1 rad18 strain growth inhibition, stronger effect = higher value
Procedure, shortened: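 Vehicle-treated cultures served as the reference for growth inhibition in a yeast strain carrying DNA damage repair alterations exposed to each compound.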

[7] = NCI Yeast Anticancer Drug Screen. Data for the wt1 strain (AID 149);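 further: 0% = growth of vehicle-treated wt1 cultures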; details: S. cerevisiae wt1 strain (SPY 50644) growth inhibition, stronger effect = higher value
Procedure, shortened: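 Each compound is tested on wt1 yeast and the loss of growth versus vehicle gives the inhibition value.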

[8] = NCI Yeast Anticancer Drug Screen. Data for the rad50EPP+ strain (AID 151);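 further: 0% = growth of vehicle-treated control cultures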; details: S. cerevisiae rad50 mutant strain, stronger effect = higher value
Procedure, shortened: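 In this screen, rad50EPP+ yeast were exposed to compounds. Growth inhibition was scored against vehicle-treated controls.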

[9] = NCI Yeast Anticancer Drug Screen. Data for the wt2 strain (AID 169); details: S. cerevisiae wt2 strain growth inhibition, stronger effect = higher value
Procedure, shortened: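 Inhibition of yeast growth was determined after compound treatment, normalised to controls receiving only vehicle.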

[10] = NCI Yeast Anticancer Drug Screen. Data for the mlh1 strain (AID 171);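 further: 0% = growth of vehicle-treated control cultures of the same strain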; details: S. cerevisiae mlh1 strain growth inhibition, stronger effect = higher value
Procedure, shortened: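 Vehicle-normalised growth inhibition of a repair- or checkpoint-altered yeast strain following compound treatment.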

[11] = NCI Yeast Anticancer Drug Screen. Data for the sgs1 strain (AID 173);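 further: 0% = growth of vehicle-only control cultures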; details: S. cerevisiae sgs1 mutant, stronger effect = higher value
Procedure, shortened: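 Screen format: yeast with repair or checkpoint alterations, compound exposure, growth read relative to vehicle.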

[12] = NCI Yeast Anticancer Drug Screen. Data for the rad18 strain (AID 177); details: S. cerevisiae rad18 mutant growth inhibition, stronger effect = higher value
Procedure, shortened: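 Test articles were incubated with altered yeast defective in DNA damage repair. Results are given as inhibition of growth versus vehicle.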

[13] = NCI Yeast Anticancer Drug Screen. Data for the mgt1 strain (AID 153); details: S. cerevisiae mgt1 mutant growth inhibition, stronger effect = higher value
Procedure, shortened: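 mgt1 strain exposed; growth vs vehicle control recorded as inhibition.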

[14] = NCI Yeast Anticancer Drug Screen. Data for the rad14 strain (AID 159);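 further: 0% = growth of vehicle-treated control cultures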; details: S. cerevisiae rad14 strain growth inhibition, stronger effect = higher value
Procedure, shortened: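 Inhibition of growth is reported for a repair-deficient yeast mutant following compound treatment, calculated relative to cultures that received vehicle.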

[15] = NCI Yeast Anticancer Drug Screen. Data for the CLN2oe strain (AID 163);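 further: 0% = growth of vehicle-only control cultures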; details: S. cerevisiae CLN2oe strain, stronger effect = higher value
Procedure, shortened: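 Inhibition relative to vehicle-treated yeast is reported. Cells: strain with genetic alteration in cell-cycle control, grown with compound.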

[16] = at 5.0 µM (retest, dose inferred, filed as 0.5)
[17] = at 50.0 µM (retest, dose inferred, filed as 5.0)

Measured: growth inhibition

OCC(O)C(O)C(O)C(O)c1nc2ccccc2[nH]1 (stereo unspecified)
inactive: [1]; [16] -2% and -4% | [1]; [17] -1% and -19% | [1]; at 50.0 µM 4% [middle of 5 runs] | [2]; [16] -17% and -20% | [2]; [17] -30% | [2]; at 50.0 µM 0.75% [middle of 5 runs] | [3]; [16] 3% and -6% | [3]; [17] 1% and -14% | [3]; at 50.0 µM 2% [middle of 5 runs] | [4]; [16] 0% and 2% | [4]; [17] -1% and 14% | [5]; [16] 6% and -5% | [5]; [17] 12% and -1% | [6]; [16] -1% and -11% | [6]; [17] 5% and 1%

CN(C)c1ccc(C(c2ccc(Cl)cc2)c2ccc(N(C)C)cc2)cc1
active: [7]; at 33.0 µM 73% | [7]; at 100.0 µM 86% | [1]; at 3.7 µM 97% | [1]; [16] 91% and 98% | [1]; at 11.0 µM 96% | [1]; at 33.0 µM 89% | [1]; [17] 94% and 99% | [1]; at 50.0 µM 95.7% and 94.5% | [1]; at 100.0 µM 79% | [2]; at 3.7 µM 98% | [2]; [16] 90% and 99% | [2]; at 11.0 µM 97% | [2]; at 33.0 µM 93% | [2]; [17] 93% and 100% | [2]; at 50.0 µM 95% and 94.3% | [2]; at 100.0 µM 86% | [3]; [16] 98% | [3]; [17] 94% and 99% | [3]; at 50.0 µM 94.1% and 95.3% | [4]; [17] 74% and 99% | [4]; at 50.0 µM 77.9% and 89.7% | [5]; at 1.2 µM 80% | [5]; at 3.7 µM 98% | [5]; [16] 93% and 99% | [5]; at 11.0 µM 97% | [5]; at 33.0 µM 93% | [5]; [17] 91% and 99% | [5]; at 50.0 µM 94.4% and 91.3% | [5]; at 100.0 µM 80% | [9]; at 33.0 µM 86% | [9]; at 100.0 µM 85% | [10]; at 3.7 µM 87% | [10]; at 11.0 µM 73% | [10]; at 33.0 µM 92% | [10]; at 100.0 µM 86% | [11]; at 3.7 µM 91% | [11]; at 11.0 µM 83% | [11]; at 33.0 µM 93% | [11]; at 100.0 µM 85% | [6]; [16] 96% and 98% | [6]; [17] 90% and 99% | [6]; at 50.0 µM 93.4% and 92.8% | [12]; at 1.2 µM 94% | [12]; at 3.7 µM 98% | [12]; at 11.0 µM 97% | [12]; at 33.0 µM 90% | [12]; at 100.0 µM 83%
inactive: [7]; at 1.2 µM 0% | [7]; at 3.7 µM 53% | [7]; at 11.0 µM 28% | [8]; at 1.2 µM 3% | [8]; at 3.7 µM 10% | [8]; at 11.0 µM 6% | [8]; at 33.0 µM -2% | [8]; at 100.0 µM 14% | [1]; at 1.2 µM 64% | [2]; at 1.2 µM 31% | [9]; at 1.2 µM -2% | [9]; at 3.7 µM 13% | [9]; at 11.0 µM 17% | [10]; at 1.2 µM 9% | [11]; at 1.2 µM 24%
-52% (inactive) and 97% (active): [4]; [16]

O=[N+]([O-])c1ccc2nnnn2c1
inactive: [7]; at 1.2 µM 1% | [7]; at 3.7 µM 2% | [7]; at 11.0 µM 7% | [7]; at 33.0 µM 11% | [7]; at 100.0 µM 19% | [13]; at 1.2 µM 0% | [13]; at 3.7 µM 2% | [13]; at 11.0 µM 4% | [13]; at 33.0 µM 23% | [13]; at 100.0 µM 18% | [1]; at 1.2 µM -3% | [1]; at 3.7 µM -1% | [1]; [16] 10% | [1]; at 11.0 µM 3% | [1]; at 33.0 µM 10% | [1]; at 100.0 µM 21% | [2]; at 1.2 µM -1% | [2]; at 3.7 µM 2% | [2]; [16] 3% | [2]; at 11.0 µM 4% | [2]; at 33.0 µM 12% | [2]; [17] 23% | [2]; at 50.0 µM 43.9% | [2]; at 100.0 µM 43% | [14]; at 1.2 µM -1% | [14]; at 3.7 µM 0% | [14]; at 11.0 µM 5% | [14]; at 33.0 µM 10% | [14]; at 100.0 µM 30% | [3]; [16] 29% | [3]; at 50.0 µM 60.8% | [15]; at 1.2 µM -5% | [15]; at 3.7 µM 1% | [15]; at 11.0 µM -1% | [15]; at 33.0 µM -7% | [15]; at 100.0 µM 1% | [4]; [16] 2% | [4]; [17] 28% | [4]; at 50.0 µM 29.9% | [5]; at 1.2 µM -3% | [5]; at 3.7 µM -1% | [5]; [16] 21% | [5]; at 11.0 µM 1% | [5]; at 33.0 µM 3% | [5]; at 50.0 µM 34% | [5]; at 100.0 µM 21% | [9]; at 1.2 µM 0% | [9]; at 3.7 µM 1% | [9]; at 11.0 µM 7% | [9]; at 33.0 µM 14% | [9]; at 100.0 µM 25% | [10]; at 1.2 µM 0% | [10]; at 3.7 µM 1% | [10]; at 11.0 µM 4% | [10]; at 33.0 µM 14% | [10]; at 100.0 µM 34% | [11]; at 1.2 µM 1% | [11]; at 3.7 µM 7% | [11]; at 11.0 µM 15% | [11]; at 33.0 µM 30% | [6]; at 50.0 µM 61.8% | [12]; at 1.2 µM 1% | [12]; at 3.7 µM 2% | [12]; at 11.0 µM -2% | [12]; at 33.0 µM 25% | [12]; at 100.0 µM 55%
active: [1]; [17] 71% | [1]; at 50.0 µM 75.8% | [3]; [17] 86% | [5]; [17] 78% | [11]; at 100.0 µM 72% | [6]; [16] 78% | [6]; [17] 93%
